# The list is not random: actives were taken first. Their share in the collection is about 1.6%.
# HTR5A inv ag: HTR5A inverse agonism, opioid heterodimer counter-screen; P47898; HTR5A cell line, luminescence; inhibition, % at 9.3 µM; actives 0.083% (n = 340,000); in the data active = inhibition mostly above about 23%, no sharp cut-off; inactive = mostly below about 18%;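 also: 0% = cells with DMSO and 100% = no-cell wells with DMSO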
# Target sequence (P47898 whole entry, looked up): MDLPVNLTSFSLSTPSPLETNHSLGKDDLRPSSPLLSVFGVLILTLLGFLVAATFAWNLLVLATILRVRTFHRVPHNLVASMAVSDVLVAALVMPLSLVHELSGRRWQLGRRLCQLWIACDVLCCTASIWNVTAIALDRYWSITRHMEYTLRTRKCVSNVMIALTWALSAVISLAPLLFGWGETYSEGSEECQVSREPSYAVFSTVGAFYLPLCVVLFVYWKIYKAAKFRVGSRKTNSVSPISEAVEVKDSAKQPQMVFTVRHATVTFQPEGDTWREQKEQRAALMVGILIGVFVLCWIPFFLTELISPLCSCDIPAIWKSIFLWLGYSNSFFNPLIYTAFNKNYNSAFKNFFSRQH
# m5-HT2A agonist: activates the mouse 5-HT2A serotonin receptor; P35363; CHO-K1 mHTR2A beta-arrestin complementation, luminescence; percent of 30 µM serotonin response; activation, % at 7.6 µM; actives 0.66% (n = 360,000); AID 624169;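 active = activation above a run cutoff, the mean activation of all tested compounds plus 3 SD, cut at about 14% in these data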;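 also: 0% = plate median of compound wells and 100% = 30 µM serotonin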
# OPRM1-OPRD1 inv: mu-delta opioid heterodimer inverse agonism; P35372+P41143; inhibition, % at 9.3 µM; actives 0.21% (n = 340,000); cell-based MOR-DOR heterodimer luminescence; in the data active = inhibition above about 22%, passing the limit was not always enough;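 also: 0% = cells with DMSO and 100% = wells without cells with DMSO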
# MOR-DOR ag-1: agonists of human mu-delta opioid receptor heterodimerization; activation, % at 9.3 µM; P35372+P41143; cells, OPRM1-OPRD1 heterodimerization, luminescence; actives 0.3% (n = 340,000);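 also: 0% = vehicle-treated cells and 100% = reference agonist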
# HTR5A ag: activates human HTR5A in OPRM1-OPRD1 agonist counter-screen | P47898 | HTR5A agonist assay, luminescence, cell-based | activation, % at 9.3 µM | actives 0.61% (n = 340,000); in the data active = activation mostly above about 9.5%, no sharp cut-off; inactive = mostly below about 7.6%;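 also: 0% = cells with vehicle only and 100% = reference agonist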
# MOR-DOR ag-2: counter-screen for HTR5A agonists: OPRM1-OPRD1 heterodimerization agonism; shares compounds with HTR5A ag; AID 504913; actives 13% (n = 800); activation, % at 9.3 µM; U2OS counter-screen cells, complementation luminescence, 3 h
# HTR5A ag conf: HTR5A (human) agonism, confirmation. shares compounds with HTR5A ag. HTR5A agonist cell assay, luminescence. activation, % at 9.3 µM. actives 17% (n = 800). AID 504915; in the data active = activation above about 17%;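 also: 0% = cells with vehicle only and 100% = full reference agonist response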
# * hit, by the source's call; x = no result shown. Rule as the data show it, unless noted: active = activation above about 18%; inactive = the rest.
SMILES,HTR5A inv ag,m5-HT2A agonist,OPRM1-OPRD1 inv,MOR-DOR ag-1,HTR5A ag,MOR-DOR ag-2,HTR5A ag conf
Cc1cccc(NC(=O)c2cc(-c3cc(C)c(C)cc3O)n[nH]2)c1,7,2,-19,4,-2,x,x
O=C1CCC[C@@H]2C[C@@]3(C[C@@H]4CCN1[C@H]24)Nc1cc(Cl)c(Cl)cc1NC3=NCc1ccccc1,-6,-1,15,-3,0,x,x
CC1=NNC(=O)/C1=C\c1cn(-c2ccccc2)nc1-c1cccs1,-45,-1,-28,4,17*,3,2
Cn1c(SCc2nc3ccccc3[nH]2)nnc1-c1ccccn1,21,4,6,-1,-8,x,x
CCN(CC)CCCNC(=S)N1CCN(c2nc3ccccc3n2CC)CC1,-30,2,3,0,19*,2,46*
C=CCNC(=O)c1ccccc1NC(=O)C1CC(=O)N(C(C)C)C1 (stereo not drawn),-2,-1,6,-1,16*,-1,0
O=C(COC(=O)CNC(=O)c1ccccc1)Nc1nnc(-c2ccccc2)o1,5,0,-6,1,-2,x,x
CSc1nc(C)cc(Oc2ccc(=O)n(C)n2)n1,2,-1,20,-4,-4,x,x
CC(C)(C)c1n[nH]c(=S)n(/N=C/c2cccs2)c1=O,5,-1,-1,0,3,x,x
CCCOc1ccccc1/C=C1\SC(N2CCCCC2)=NC1=O,-61,-10,3,-1,16*,0,24*
O=C1Nc2ccc([N+](=O)[O-])cc2C1(O)N1CCCCCC1 (stereo not drawn),-3,0,2,0,1,x,x
CCOC(=O)C1=C(COC(=O)/C=C/c2ccco2)NC(=O)NC1C (stereo not drawn),3,6,-23,4,16*,4,0
CN(CC(=O)NCc1ccncc1)S(=O)(=O)c1ccc(F)cc1,-3,0,12,-2,14,x,x
COc1cc(C2NC(=O)CCC2[N+](=O)[O-])cc(OC)c1OC (stereo not drawn),-23,3,16,-3,6,x,x
O=C(NCC1CCCO1)c1ccc(Oc2ccc([N+](=O)[O-])cc2Cl)cc1 (stereo not drawn),-49,0,-25,3,17*,-4,-8
COC1=CC(=O)OC(c2ccc(C#N)cc2)C1 (stereo not drawn),x,-1,x,x,x,x,x
Cc1cc(-c2ccccc2C(=O)NC2CCCCC2)on1,-8,9,-14,3,15*,6,2
C=CCN(C/C(=N\O)c1sc(C(=O)OCC)nc1C)c1cccc(Br)c1,-59,8,-44,7,22*,8,2
CCOc1ncccc1C(=O)Nc1nc(SC)ns1,0,1,-8,2,0,x,x
CCc1ccc(-c2cc(C(=O)Nc3ccc(S(=O)(=O)NC(C)=O)cc3)c3ccccc3n2)cc1,-51,14,12,-2,21*,10,-3
CCOC(=O)c1cc(C(=O)c2cccs2)n2ccc(C(C)=O)cc12,-55,0,14,-3,20*,3,-2
COc1ccccc1N1CCN(C(=O)c2ccc(Cn3c(=O)[nH]c4ccsc4c3=O)cc2)CC1,9,-1,1,0,16*,0,12
COc1cc(OC)cc(C(=O)Nc2nnc(NC(=S)Nc3ccccc3)s2)c1,-15,3,1,0,15*,2,-3
CCOCCCNC(=O)CCCOc1ccccc1,-16,-1,16,-3,6,x,x
Cc1cccc(Nc2nc(N)nc(CCl)n2)c1,-69,2,1,0,20*,21*,31*
SMILES,HTR5A inv ag,m5-HT2A agonist,OPRM1-OPRD1 inv,MOR-DOR ag-1,HTR5A ag,MOR-DOR ag-2,HTR5A ag conf
COc1ccc(CCC(=O)NCC2CCCCC2)cc1OC,3,0,-1,0,3,x,x
COc1ccc(C(CCN2CCCC(C)C2)c2c(OC)cc(OC)c3c(-c4ccccc4)cc(=O)oc23)cc1 (stereo not drawn),-66,-1,7,-1,23*,-1,-5
CC(C)(C)NC(=O)CN(Cc1cccs1)C(=O)c1csnn1,-14,2,4,-1,-3,x,x
CCOC(=O)C(C)N1N=C(/C=C/c2ccc(C)cc2)CCC1=O (stereo not drawn),-54,-2,8,-2,21*,1,4
Cc1ccccc1N(CC(=O)N/N=C/c1ccc(Cl)cc1)C(=O)c1ccccc1,6,3,-45,8,-2,x,x
CCn1c(N2CCN(C(=O)C34CC5CC(CC(C5)C3)C4)CC2)nc2ccccc21,-109,-4,-4,1,31*,159*,-4
COc1ccc(C(=O)N2CCN(Cc3cc(OC)ccc3OC)CC2)cc1,-6,-4,9,-2,2,x,x
Cc1ccc(C)c(S(=O)(=O)N/N=C/c2ccc(F)cc2)c1,-45,-1,-3,1,15*,4,7
CN(C)c1cccc(NC(=O)Cc2ccc(F)cc2)c1,12,-4,8,-1,18*,1,8
Cc1ccc(C(=O)N2CCCC(N3CCN(c4cccc(C(F)(F)F)c4)CC3)C2)s1 (stereo not drawn),10,-12,-26,5,15*,6,6
COCCCNC(=O)/C(C#N)=C/c1cc(C)[nH]c1C,-11,1,1,0,4,x,x
COc1ccc(CN2C3CCCC2CC(NC(=O)Nc2cccc(C)c2)C3)cc1 (stereo not drawn),17,-3,0,0,17*,1,7
O=c1[nH]c(C2CCN(S(=O)(=O)c3ccccc3C(F)(F)F)CC2)nc2c1nnn2Cc1ccccc1,-47,11,-21,3,16*,0,5
CCCc1cc(=O)oc2cc(OCC(=O)NCCc3c[nH]c4ccccc34)ccc12,5,3,-67,13,19*,226*,56*
O=C(NC(c1ccc(Cl)cc1)c1c(O)ccc2ccccc12)c1ccccc1 (stereo not drawn),-3,1,9,-2,-1,x,x
COc1cc(C(=O)NCC(=O)N/N=C/c2ccc(OC(=O)c3ccco3)cc2)cc(OC)c1OC,-9,-1,11,-2,22*,1,4
CCc1ccc(NC(=O)Nc2cccc(OC)c2)cc1,9,-1,-23,3,-3,x,x
CCCCOc1ccc(OCCNC(=O)C2CCCN2C(=O)Nc2ccccc2)cc1 (stereo not drawn),-50,13,-5,1,17*,14,-2
CC(=O)c1ccc(N2CCN(S(=O)(=O)c3c(C(=O)N4CCCC4)c(C)n(C)c3C)CC2)cc1,-6,6,17,-3,-3,x,x

# From PubChem
